Results filed as inconclusive are left out. Where a call stands in place of a potency, no number is given. Active and inactive are the calls of the source. Calls follow the shape of the dose curve; as a rule, active = well fitted cell-killing curve with a large enough effect; inconclusive = small, poorly fitted or top-dose-only effect; inactive = flat fitted curve, though single readings scatter.
Assay: Quantitative highthroughput screen to assess conditional lethalithy of NOMO1 cells grown in RPMI1640 with dialyzed fetal bovine serum (RPMI+ds) (AID 1963877); also: nearly all actives have a fitted effect of over 30% in size
Details: NOMO1 in RPMI+dialyzed FBS viability, ATP luminescence, 48 h; series mostly up to 45.8 µM
Source text: Assay Provider: Jason Cantor Ph.D.
Department of Biochemistry
University of Wisconsin-Madison, Madison, WI, USA
Chemical screening studies have identified drug sensitivities across hundreds of cancer cell lines but most putative therapeutics fail to translate. Discovery and development of drug candidates in models that more accurately reflect nutrient levels in human blood is a major challenge. Here we performed high-throughput screens in conventional versus Human Plasma-Like Medium (HPLM) to identify compounds that were "missed" when screening using the artificial culture condition. Sets of conditional anticancer compounds spanned phases of clinical development and included non-oncology drugs were assessed. […] We also traced conditional phenotypes for several chemotherapeutics to availability of HPLM-specific metabolites and confirmed others for compounds whose reported targets are encoded by nonessential genes. Our findings establish generalizable strategies for exploiting conditional lethality in HPLM to reveal therapeutic candidates and mechanisms of action in cancer cells.
Described herein are the results of each viability screens against three cell lines: NOMO1 (an acute myeloid leukemia cell line); P12-Ichikawa (a T-cell acute lymphoblastic leukemia); and SEM (a B-cell ALL). Each assay was screened using 3 different cell culture media: homemade human plasma-Like medium with 10% dialyzed fetal bovine serum (HPLM+ds); RPMI1640 with 10% untreated FBS and 5mM glucose (RPMI+s); and RPMI1640 with 10% dialyzed fetal bovine serum and 5 mM glucose (RPMI+ds).
PROTOCOL TABLE (as described by Inglese J, Shamu CE and Guy RK. 2007)
SEQUENCE No. (e.g., 1, 2, 3, etc.); […] (e.g., Cells, Incubation, Reagent, etc.); VALUE and DESCRIPTION.
1; Cells; 5 uL; white, solid bottom 1536-well Greiner assay plate.
2; Compounds; 23 nL; Kalypsis pin tool (Wako USA) equipped with a 1536-well pin head to transfer to the assay plates.
3; Incubation; 48 hours; 37C incubation.
4; Reagent; 3 uL; CellTiter Glo (Promega).
5; Incubation; 5 min, room temperature
6; Detection; Luminescence, Viewlux PerkinElmer.
NOTES (numbers refer to Sequence numbers above)
1. Briefly, 5 ul of cell reagent was dispensed using a Multidrop Combi Dispenser. The NOMO1 and SEM cells were plated at 500 cells/well and the P12-Ichikawa line at 1000 cells/well.
2. After seeding the cells, 23 nL of MIPE 4.1 library compounds (in DMSO) were added to each plate using a Kalypsys 1536 Pintool dispenser. Bortezomib at final concentration of […] and DMSO were added to each plate as positive and negative controls respectively. For each screen, MIPE 4.1 compounds were added over an eleven-point concentration range […] in 3-fold dilutions.
3. Each plate was covered with a stainless steel gasketed lid to prevent evaporation and incubated for 48 hour at 37C, 95% relative humidity, and 5% CO2.
4-5. Three microliter CellTilter-GloTM luminescent substrate mix (Promega) reagent was added to the assay plate and incubated at room temperature for 5 min.
6. The luminescence signal was measured using a ViewLux (PerkinElmer) multiplate reader with a 2 second exposure time per plate. Data for each compound were normalized as percent viability such that measurements for DMSO and the empty well controls in each plate were defined as 100% and 0%, respectively.
Potency is read from the fitted curve at half-maximal effect.

SMILES | Potency
CN1CCN(C(=O)O[C@H]2c3nccnc3C(=O)N2c2ccc(Cl)cn2)CC1 | inactive
C[C@H]1CCCC=CC2C[C@H](O)C[C@@H]2[C@H](O)C=CC(=O)O1 (stereo not given in full) | 1.2 nM (active)
COC[C@H]1OC(=O)c2coc3c2[C@@]1(C)C1=C(C3=O)C2CCC(=O)[C@@]2(C)C[C@H]1OC(C)=O (stereo not given in full) | inactive
COc1cc(OC)c(OC)cc1C=O | inactive
C[C@](O)(CS(=O)(=O)c1ccc(F)cc1)C(=O)Nc1ccc(C#N)c(C(F)(F)F)c1 | inactive
C[C@]12CCC(=O)C(O)=C1CC[C@@H]1[C@H]3CCC(=O)[C@@]3(C)CC[C@@H]12 | inactive
C[C@]12CC[C@H]3[C@@H](CCC4=CC(=O)CC[C@@]43C)[C@H]1CC[C@H]2OC(=O)CCC1CCCC1 | inactive
O=c1[nH]c2ccc(Cl)cc2c(N[C@@H]2CN3CCC2CC3)c1-c1nc2ccccc2[nH]1 | 148 nM (active)
O=C(O)c1nn(Cc2ccc(Cl)cc2Cl)c2ccccc12 | inactive
Cc1cccc(C)c1NC(=O)CN1CCCC1=O | inactive
CCC1(c2ccc(N)cc2)CCC(=O)NC1=O (stereo not given) | inactive
Fc1ccc(C(OCCN2CCN(CCCc3ccccc3)CC2)c2ccc(F)cc2)cc1 | 20900 nM (active)
COC1=C[C@@H]2[C@@H]3Cc4ccc(OC)c(O)c4[C@]2(CCN3C)CC1=O | inactive
O=C1C=CC[C@@H]2[C@H]3CCCN4CCC[C@@H](CN12)[C@@H]34 | inactive
C#C[C@]1(O)C=C[C@@H]2[C@@H]3CCC4=CC(=O)CC[C@@H]4[C@H]3CC[C@@]21CC | inactive
CCc1c(C(=O)C(N)=O)c2c(OCC(=O)O)cccc2n1Cc1ccccc1 | inactive
CC1=NN=C(c2ccc(N)cc2)c2cc3c(cc2C1)OCO3 | inactive
CN1C(=O)COc2c(C(=O)NC3CN4CCC3CC4)cc(Cl)cc21 (stereo not given) | inactive
O=c1[nH]c2ccccc2n1C1CCN(Cc2ccc(-c3[nH]c4cc5ncnc5cc4nc3-c3ccccc3)cc2)CC1 | inactive
COc1ccc(N(C(=O)Oc2c(C)cccc2C)c2ccnc(Nc3ccc(N4CCN(C)CC4)cc3)n2)c(OC)c1 | inactive

SMILES | Potency
N[C@@H](Cc1ccc(N(CCCl)CCCl)cc1)C(=O)O | 9350 nM (active)
CC(C)CC(N(C)C)C1(c2ccc(Cl)cc2)CCC1 (stereo not given) | inactive
C[C@@H]1[C@H](O)[C@@H](C)C=CC=CCCC=CC=CC=CC=C[C@H](O[C@H]2O[C@@H](C)[C@H](O)[C@@H](N)[C@@H]2O)CC2O[C@](O)(C[C@@H](O)[C@H](O)CC[C@@H](O)C[C@@H](O)C[C@@H](O)CC(=O)O[C@H]1C)C[C@H](O)[C@H]2C(=O)O | inactive
c1cc2c(cc1[C@H]1OC[C@H]3[C@H]1CO[C@H]3c1ccc3c(c1)OCO3)OCO2 | inactive
CC(C)(O)C(=O)Nc1ccc([N+](=O)[O-])c(C(F)(F)F)c1 | 1870 nM (active)
CCOP(=O)(OCC)C(C)NC(=O)N(CCCl)N=O (stereo not given) | inactive
C[C@@H]1C[C@@H]([C@H](O)CC2CC(=O)NC(=O)C2)C(=O)[C@@H](C)C1 | 1660 nM (active)
CCOC(=O)c1cncn1[C@H](C)c1ccccc1 | inactive
CCOC(=O)c1c(C(C#N)=CN)c2ccc(Cl)c(Cl)c2n1C | inactive
CC[C@@H](C(N)=O)N1CCCC1=O | inactive
CC(=O)Nc1ccc(OC[C@](C)(O)C(=O)Nc2ccc([N+](=O)[O-])c(C(F)(F)F)c2)cc1 | inactive
COc1ccc(C(=O)c2c(C)n(CCN3CCOCC3)c3ccccc23)cc1 | inactive
O=[N+]([O-])c1ncc[nH]1 | inactive
C[C@@H]1CC[C@H]2[C@@H](C)C(=O)O[C@@H]3O[C@@]4(C)CC[C@H]1[C@]32OO4 | inactive
C=C[C@@H]1CN2CCC1C[C@H]2[C@H](O)c1ccnc2ccccc12 (stereo not given in full) | 18700 nM (active)
COc1cc(C(=O)N2CC[C@@H](O)[C@@H](N)C2)cc2nc(-c3cc4ccccc4n3CC3CC3)n(C)c12 | 1170 nM (active)
Clc1ccccc1C(c1ccccc1)(c1ccccc1)n1cccn1 | inactive
CNC(=O)c1ccc(N2C(=S)N(c3ccc(C#N)c(C(F)(F)F)c3)C(=O)C23CCC3)cc1F | inactive
C[C@@H]1O[C@@H](O[C@@H]2C=C3CC[C@@H]4[C@@H](CC[C@]5(C)[C@H](c6ccc(=O)oc6)CC[C@@]45O)[C@@]3(C)CC2)[C@H](O)[C@H](O)[C@H]1O | 46.9 nM (active)
CCNC(=O)CC1N=C(c2ccc(Cl)cc2)c2cc(OC)ccc2-n2c(C)nnc21 (stereo not given) | inactive

— PubChem BioAssay (NCATS)
